Measured values: PubChem BioAssay (Tox21)
Results filed as inconclusive are left out. A number with no mark means an inactive call. Calls come from the whole dose curve; as a rule, active = well fitted activation curve with a large enough effect in the repeat runs; inconclusive = weak or mixed curves; inactive = flat fitted curve, though single readings scatter.

assay: A CellTox Green Cytotoxicity Assay to monitor cytotoxicity in HepG2 cells - 8 hour (AID 1224890); conditions: CellTox Green fluorescence; series mostly up to 76.8 µM; cytotoxicity increase: at the top concentration; note: nearly all actives have a fitted effect of over 45% in size
Summary of the method: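 Real-time, homogeneous cytotoxicity readout: dead-cell DNA staining by CellTox Green in HepG2 monolayers, fluorescence measured at timed intervals up to 40 h of continuous compound exposure.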
% is set by controls: 0 for no effect and ±100 for the full control effect.

SMILES	cytotoxicity increase
C#CCOC(C(=O)OCCN(C)C)(c1ccccc1)c1ccccc1	1.02% [at 35.3 µM]
Brc1ccccc1	0.386%
C[C@]12CC[C@H]3[C@@H](CCC4=CC(=O)CC[C@@H]43)[C@@H]1CC[C@@H]2OC(=O)CCC1CCCCC1	7.5% [at 35.3 µM]
Cn1sc(Cl)cc1=O	-10.6%
CC(C)O.CC(C)O.OCCN(CCO)CCO.OCCN(CCO)CCO.[Ti]	-6.6%
c1ccoc1	11.5%
O=C1c2ccccc2C(=O)C1C(=O)C(c1ccccc1)c1ccccc1	7.38% [at 35.3 µM]
NCC(CC(=O)O)c1ccc(Cl)cc1 (centres undefined)	-2.04% [at 0.29 µM]
CCOS(C)(=O)=O	3.38%
O=C(NCc1cccnc1)Nc1ccc([N+](=O)[O-])cc1	-1.59%
Cc1ccccc1CCl	2.22%
ClCCCCBr	-13.5%
COP(=S)(OC)Oc1cc(Cl)c(I)cc1Cl	8.92%
Nc1ccc([N+](=O)[O-])cc1[N+](=O)[O-]	-1.4%
CN1C(=O)NC(=O)C(C)(C2=CCCCC2)C1=O (centres undefined)	1.26% [at 35.3 µM]
O=C(CBr)Nc1ccc(Cl)cc1C(=O)c1ccccc1F	1.64% [at 35.3 µM]
C=CC(=O)OCC(C)O (centres undefined)	-9.85%
CC1C(=O)C[C@]2(C(C)C)C[C@H]12 (some centres undefined)	-7.63%
COc1cc(Cl)c(OC)cc1Cl	6.62%
CCCN(CCC)c1c([N+](=O)[O-])cc(S(C)(=O)=O)cc1[N+](=O)[O-]	-9.8%
CCc1ccc(C(=O)NN(C(=O)c2cc(C)cc(C)c2)C(C)(C)C)cc1	-10.9%
CC(C)(OO)c1ccccc1	-6.91%
Nc1ccc(N=Nc2ccc(-c3ccc(N=Nc4c(S(=O)(=O)O)cc5cc(S(=O)(=O)O)c(N=Nc6ccccc6)c(O)c5c4N)cc3)cc2)c(N)c1	-6.89% [at 35.3 µM]
N#Cc1ccc(Cl)cc1	-7.33%
C[N+](C)(C)CCCl	-1.71%
CN1C[C@H](CNC(=O)OCc2ccccc2)C[C@@H]2c3cccc4c3c(cn4C)C[C@H]21	13% [at 35.3 µM]
CCOP(=S)(OCC)SCSCC	3.19%
O=C(O)COc1ccc(Cl)cc1	-13.9%
COC1=CC(=O)O[C@@H](CCc2ccccc2)C1	-0.239%
